Compounds without any hit were thinned out: in the full panel of roughly 83,000, 20% have a hit.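 Results are percent growth after 48 hours of single-concentration exposure. 100 means growth as in untreated cells, lower positive values show inhibition; negative values down to -100 show cell death.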 Calls of active or inactive are those of the source. Rule for the calls: active = growth percent below 10; inactive = the rest.
test system: OVCAR-5 ovarian; experiment: NCI-60 one-dose screen, 48 h (100 = growth as untreated, 0 = no growth, -100 = all killed); conditions: 10 µM unless noted

| SMILES | growth |
| --- | --- |
| CCC(=O)Oc1ccc2ccccc2c1 | 103% (inactive) |
| C=CCN1CCCC1=O | 124% (inactive) |
| O=C(O)c1cccc(-n2ncc(Cl)c(Cl)c2=O)c1 | 106% (inactive) |
| Cc1ccc(OC(=O)c2ccccc2)cc1 | 100% (inactive) |
| O=Cc1c(O)c2ccccc2[nH]c1=O | 98.5% (inactive) |
| CC(=O)c1ccc(C)cc1 | 104% (inactive) |
| N#Cc1ccc2nc[nH]c2c1 | 108% (inactive) |
| CC(=O)[C@@]1(O)CC[C@H]2[C@@H]3CC[C@@H]4CC(=O)CC[C@]4(C)[C@H]3[C@@H](O)C[C@@]21C | 91.7% (inactive) |
| COC(=O)Cc1cc(COC(C)=O)ccc1C | 103% (inactive) |
| c1ccc(-c2ccc3ccccc3c2)cc1 | 99.6% (inactive) |
| C=CCC(OC(C)=O)c1ccc(C(C)C)cc1 (stereo not given) | 109% (inactive) |
| C=C(OC(C)=O)c1ccccc1 | 106% (inactive) |
| Nc1cccc2cccc(O)c12 | 103% (inactive) |
| CC(=O)c1cccs1 | 103% (inactive) |
| CSCCC(NC(=O)C(Cl)Cl)C(=O)O (stereo not given) | 94.7% (inactive) |
| O=C(O)CSCC(=O)Nc1cc(C(F)(F)F)ccc1Cl | 104% (inactive) |
| CCCCNC(=O)c1ccc(OCC)cc1 | 96.1% (inactive) |

test system: OVCAR-4 ovarian; experiment: as above; conditions: 10 µM unless noted

| SMILES | growth |
| --- | --- |
| O=C(OCC1CCCO1)c1ccc([N+](=O)[O-])cc1 (stereo not given) | 117% (inactive) |
| Cc1ccc(NC(=O)c2ccccc2Cl)cc1 | 107% (inactive) |
| C/C(O)=C(/C=N\C(=S)Nc1ccc(S(=O)(=O)Nc2nccs2)cc1)C(=O)Nc1ccccc1C | 98.7% (inactive) |
| NC(=S)N/N=C/c1ccc(Cl)cc1 | 97.3% (inactive) |
| Oc1ccc(CCC2CCNc3ccccc32)cc1 (stereo not given) | 63.2% (inactive) |
| O=C(NC1CCCCC1)c1ccc(Cl)cc1 | 108% (inactive) |
| CCOC(=O)CO | 111% (inactive) |
| CC(c1ccccc1)N(C)C (stereo not given) | 77.3% (inactive) |
| CC(CCC#N)(CCC#N)C(=O)c1ccccc1 | 90% (inactive) |
| Cc1ccc2nc(-c3ccc(N=Cc4ccccc4O)cc3)sc2c1 | 78.6% (inactive) |
| Nc1cc2ccccc2c(O)c1O | -97.7% (active) |
| CCOc1ccccc1NC(=O)CCl | 45.9% (inactive) |
| CCC12OC(COc3ccccc3)CN1CCN2c1ccccc1 (stereo not given) | 95.5% [100 µM] (inactive) |
| Cc1ccc(S(=O)(=O)CCCl)cc1 | 107% (inactive) |
| CC(C)c1ccccc1NC(=O)N1CCC(C(C)C)CC1 | 96.7% (inactive) |
| COc1ccc(C2CC(c3ccccc3)=Nc3ccccc3S2)cc1 (stereo not given) | 97.2% (inactive) |
| NC(CO)(CO)c1ccccc1 | 104% (inactive) |
| C=CC(=O)OC1CCC(C(C)(C)CC)CC1 (stereo not given) | 105% (inactive) |
| Cc1[nH]n(-c2ccccc2)c(=O)c1C=NC(=S)C(N)=S | 104% (inactive) |

| SMILES | growth |
| --- | --- |
| COc1cccc2c1Cc1ccccc1-2 | 98.9% (inactive) |
| NC(=O)N1CCOCC1 | 103% (inactive) |
| CCC(=O)Oc1ccc2ccccc2c1 | 101% (inactive) |
| C=CCN1CCCC1=O | 94.8% (inactive) |
| O=C(O)c1cccc(-n2ncc(Cl)c(Cl)c2=O)c1 | 91.1% (inactive) |
| Cc1ccc(OC(=O)c2ccccc2)cc1 | 114% (inactive) |
| O=Cc1c(O)c2ccccc2[nH]c1=O | 106% (inactive) |
| CC(=O)c1ccc(C)cc1 | 112% (inactive) |
| N#Cc1ccc2nc[nH]c2c1 | 109% (inactive) |
| CC(=O)[C@@]1(O)CC[C@H]2[C@@H]3CC[C@@H]4CC(=O)CC[C@]4(C)[C@H]3[C@@H](O)C[C@@]21C | 111% (inactive) |
| COC(=O)Cc1cc(COC(C)=O)ccc1C | 114% (inactive) |
| c1ccc(-c2ccc3ccccc3c2)cc1 | 108% (inactive) |
| C=CCC(OC(C)=O)c1ccc(C(C)C)cc1 (stereo not given) | 113% (inactive) |
| C=C(OC(C)=O)c1ccccc1 | 115% (inactive) |
| Nc1cccc2cccc(O)c12 | 83.1% (inactive) |
| CC(=O)c1cccs1 | 106% (inactive) |
| CSCCC(NC(=O)C(Cl)Cl)C(=O)O (stereo not given) | 115% (inactive) |
| O=C(O)CSCC(=O)Nc1cc(C(F)(F)F)ccc1Cl | 119% (inactive) |
| CCCCNC(=O)c1ccc(OCC)cc1 | 101% (inactive) |

Source: PubChem BioAssay (NCI)
